{"source": "PubChem BioAssay (NCI)", "note": "Compounds without any hit were thinned out: in the full panel of roughly 83,000, 20% have a hit.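 Method: cells in 96-well plates; compound added at one concentration; 48 h incubation; percent growth measured; values under 10 scored active.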 Activity calls are given as the source filed them."}
{"test_system": "OVCAR-5 ovarian", "assay": "NCI-60 one-dose screen, 48 h (100 = growth as untreated, 0 = no growth, -100 = all killed)", "conditions": "10 µM unless noted", "description": "Growth inhibition of the OVCAR-5 human tumor cell line is measured as a screen for anti-cancer activity. Cells are grown in 96 well plates and exposed to the test compound for 48 hours. Compounds are tested at a single concentration, which is 10^-5 M for most compounds. The reported endpoint is percent growth (GI% or GIPRCNT), where numbers from 0 - 100% represent growth inhibition, and numbers from -100% - 0 represent cell death. For example, a value of 40 represents 60% growth inhibition. A value of 0 means no net growth occurred over the course of the experiment. A value of -40 indicates 40% of cells at the beginning of the experiment died by the end of the experiment. A value of -100 means all cells are dead at the end of the experiment.\nNCI-60 Human Tumor Cell Lines Screen was performed using the standard one-dose NCI protocol, which is described in more detail at https://dtp.cancer.gov/discovery_development/nci-60/default.htm.\nCompounds with GIPRCNT values below 10 were considered active. Activity score was based on GIPRCNT using the following formula: […]\nScore is 0 for GIPRCNT values of 100 or above, 50 for GIPRCNT values of 0, and 100 for GIPRCNT values of -100."}
{"smiles": "CCOC(=O)C(Cc1ccccc1)n1c(O)c(C=Nc2ccc(C(=O)OCCN(CC)CC)cc2)sc1=O", "note": "(stereo not given)", "growth": "100% (inactive)"}
{"smiles": "C=CCOc1ccc(/C(O)=C2\\C(=O)C(=O)N(c3nccs3)C2c2ccccc2F)cc1", "note": "(stereo not given)", "growth": "122% (inactive)"}
{"smiles": "O=[N+]([O-])c1c(S(=O)(=O)O)cc2cc(S(=O)(=O)O)ccc2c1[N+](=O)[O-]", "growth": "97.2% (inactive)"}
{"smiles": "O=C1Nc2cc(Cl)ccc2Oc2cc(Oc3ccccc3)ccc21", "growth": "83% (inactive)"}
{"smiles": "COc1ccc(NC(=O)/N=c2\\oc3c(OC)cccc3cc2-c2cc3ccccc3[nH]2)cc1", "growth": "88.3% (inactive)"}
{"smiles": "O=S(=O)(NCCCNc1cc(-c2cn(-c3ccccc3)nc2-c2cccc(O)c2)ccn1)c1ccc(Br)cc1", "growth": "23.4% (inactive)"}
{"smiles": "NC(=O)c1c(NC(=O)c2ccc3c(c2)OCO3)sc2c1CCC(=O)C2", "growth": "-49.8% (active)"}
{"smiles": "O=C(/C=C/CN1CCOCC1)Nc1cc2c(Nc3ccc(F)c(Cl)c3F)ncnc2cc1OCCOC(F)F", "growth": "49.6% (inactive)"}
{"smiles": "COc1ccc([N+](=O)[O-])c(/C=C/C(=O)c2ccccn2)c1", "growth": "90.5% (inactive)"}
{"smiles": "CCNCc1ccncc1", "growth": "112% (inactive)"}
{"smiles": "O=C(/C=C/CN1CCCCC1)Nc1cc2c(Nc3ccc(F)c(Cl)c3F)ncnc2cc1OCCOC(F)F", "growth": "34.8% (inactive)"}
{"smiles": "COc1ccc(C2CC(c3cccs3)=NN2c2ccc(S(=O)(=O)NC(=O)NCc3cccc(OC)c3)cc2)cc1", "note": "(stereo not given)", "growth": "113% (inactive)"}
{"smiles": "COc1ccc(/C=C/C(=O)/C=C/c2cc3ccc(Cl)cc3[nH]c2=O)cc1", "growth": "108% (inactive)"}
{"smiles": "COc1cc(C2C=C(C)N=C3SC=C(C)N32)cc(OC)c1OC", "note": "(stereo not given)", "growth": "-45.8% (active)"}
{"smiles": "COc1cc2c(cc1OC)C1(C)N(CC2)C(=O)OC1(C)C", "note": "(stereo not given)", "growth": "107% (inactive)"}
{"smiles": "C=C1C(=O)O[C@H]2[C@H]1CC/C(COC(=O)NCc1cc(OC)c(OC)c(OC)c1)=C\\CC[C@@]1(C)O[C@@H]21", "growth": "85% (inactive)"}
{"smiles": "COc1ccc(Cl)cc1NC(N)=S", "growth": "113% (inactive)"}
{"smiles": "CCN(C(=O)c1cc2ncccc2[nH]1)[C@H]1CCC[C@@H](NCc2cccc(F)c2)C1", "growth": "81.6% (inactive)"}
{"smiles": "Nc1cc2c(cc1N)-c1cc(N)c(N)cc1C2", "growth": "109% (inactive)"}
{"smiles": "O=C(Nc1cccc(C(F)(F)F)c1)Nc1ccc(OCc2nnc(-c3ccccc3)o2)c(F)c1", "growth": "50.9% (inactive)"}
{"smiles": "C#CCN1C(=O)/C(=c2\\sc3n(c2=O)NC2C(N=3)N(CC)C(=O)N2CC)c2ccccc21", "note": "(stereo not given)", "growth": "73.8% (inactive)"}
{"smiles": "CSc1nc(-c2cc3ccccc3o2)cc(-c2ccc(Cl)cc2)c1C#N", "growth": "93.7% (inactive)"}
{"smiles": "CCn1cc(C(=O)O)c(=O)c2cc(F)c(N3CCN(S(=O)(=O)c4ccc(OC)c(OC)c4)CC3)cc21", "growth": "102% (inactive)"}
{"smiles": "C=C1C(=O)O[C@H]2[C@H]1CC/C(COC(=O)NCCc1cccc(OC)c1)=C\\CC[C@@]1(C)O[C@@H]21", "growth": "75.1% (inactive)"}
{"smiles": "Nc1nc(-c2ccccc2)cs1", "growth": "98.7% (inactive)"}
{"smiles": "CCC(=O)Oc1ccc2c(c1)CC[C@@H]1[C@@H]2CC[C@]2(C)C[C@H](OC(=O)CC)C[C@@H]12", "growth": "98.4% (inactive)"}
{"smiles": "Cc1cccc2cc(/C=C/C(=O)/C=C/c3ccc(Cl)cc3)c(=O)[nH]c12", "growth": "84.8% (inactive)"}
{"smiles": "CCn1cc(C2NC(=O)c3cc(F)ccc3N2)c2cccc(Cl)c21", "note": "(stereo not given)", "growth": "36% (inactive)"}
{"smiles": "COc1ccc(/C=C/c2nc(N3CCOCC3)c3nc(Cl)c(Cl)cc3n2)cc1OC", "growth": "109% (inactive)"}
{"smiles": "Cc1nn(-c2ccc(Cl)cc2)c(=O)n1CCOc1ccccc1Cl", "growth": "102% (inactive)"}
{"smiles": "Cc1c(C2=NNC(c3ccc4c(c3)OCO4)C2)[n+]([O-])c2ccccc2[n+]1[O-]", "note": "(stereo not given)", "growth": "91.9% (inactive)"}
{"smiles": "C/C(=N\\NC(=O)CC#N)c1cc2cc(Cl)ccc2o1", "growth": "105% (inactive)"}
{"smiles": "Cc1cc(C)c(NC(=O)c2sc3nc4c(cc3c2N)CN(Cc2ccccc2)CC4)c(C)c1", "growth": "57.1% (inactive)"}
{"smiles": "O=C(CNC1CCCCC1)Nc1ccc(-c2nc3ccccc3s2)cc1", "growth": "94.7% (inactive)"}
{"smiles": "COc1c(NC[C@H]2OC(O)[C@H](O)[C@@H](O)[C@@H]2O)c(=O)c1=O", "note": "(stereo not given in full)", "growth": "103% (inactive)"}
{"smiles": "NC(C(=O)O)C(O)c1ccc(OCc2ccccc2)c(OCc2ccccc2)c1", "note": "(stereo not given)", "growth": "101% (inactive)"}
{"smiles": "O=C1NC(Cc2c[nH]c3ccccc23)C(=O)N1Cc1ccc(Cl)cc1", "note": "(stereo not given)", "growth": "108% (inactive)"}
{"smiles": "CN(C)C/C=C/C(=O)Nc1cc2c(Nc3ccc(F)c(Cl)c3F)ncnc2cc1OCCOC(F)F", "growth": "26.6% (inactive)"}
{"smiles": "COc1ccc(/C=C2\\CCCC3=C2NC(C)=NC3c2ccc(OC)c(OC)c2)cc1OC", "note": "(stereo not given)", "growth": "4.73% (active)"}
{"smiles": "COC(=O)[C@H]1[C@H](OC)[C@@H](OC(=O)/C=C/c2ccncc2)CC2CN3CCc4c([nH]c5cc(OC)ccc45)[C@@H]3C[C@@H]21", "note": "(stereo not given in full)", "growth": "106% (inactive)"}
